Screening data from PubChem.
This is a sample that favours compounds with a hit; in the whole collection about 19% have one here.
TDP1 cell CPT = qHTS for Inhibitors of human tyrosyl-DNA phosphodiesterase 1 (TDP1): qHTS in cells in presence of CPT | chicken DT40 Tdp1-/-;hTDP1 cells + 20 nM CPT, ATP luminescence, 48 h | Potency, µM (doses to about 46.2 µM), most hits filed as inhibitors | hit rate 12% among 420,000 | AID 686979, 2013; further: nearly all actives have a fitted effect of over 55% in size
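Cell growth measured by CellTiter-Glo luminescence after a minimum 48 h, 37 C compound exposure with 20 nM CPT in Tdp1-knockout DT40 cells stably expressing hTDP1, seeded 400/well; qHTS titration format.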
HT1080 IDH1KD tx = qHTS for induction of synthetic lethality in tumor cells producing 2HG: qHTS for the HT-1080-IDH1KD cell line; HT-1080 IDH1 knockdown viability, ATP luminescence, 48 h; Potency, µM (titrated, usually from 46.1 µM), actives largely listed as cytotoxic; hit rate 2% among 360,000
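In this qHTS, HT-1080 cells depleted of IDH1 are exposed for 48 h at 37 °C to compound titrations. Toxicity is scored from CellTiter-Glo luminescence, with DMSO as full viability and medium alone as none.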
HT1080-NT tox = qHTS for induction of synthetic lethality in tumor cells producing 2HG: qHTS for the HT-1080-NT fibrosarcoma cell line; HT-1080-NT fibrosarcoma viability, CellTiter-Glo ATP luminescence, 48 h; Potency, µM (highest dose often 46.1 µM), actives largely listed as cytotoxic; hit rate 1.6% among 360,000; AID 686970, 2013;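 further: NT is the 2HG producing partner of a matched IDH1 knockdown line; nearly all actives have a fitted effect of over 55% in size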
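Compounds were tested in concentration-response format on HT-1080-NT cells for 48 hours at 37 degrees C. Cell viability came from CellTiter-Glo luminescence; curves were classified by r2, response magnitude and activity.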
IL-1B inflam inh = qHTS for Inhibitors of Inflammasome Signaling: IL-1-beta AlphaLISA Primary Screen. THP-1 LPS/ATP IL-1B secretion, AlphaLISA, 16 h; active compounds read low. activity change, % at 57.5 µM. hit rate 4.7% among 360,000. AID 743279, 2014; in the data active means activity change below about -50%; inconclusive means mostly about -30% to -49%
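Secreted IL-1B measured by AlphaLISA bead assay after 16 h compound exposure of THP-1 cells; compounds (final up to 57.5 uM) added 1 h before LPS (250 ng/mL) and ATP (1.25 mM) stimulation; lower signal means less secretion.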
TDP1 cell noCPT = qHTS for Inhibitors of human tyrosyl-DNA phosphodiesterase 1 (TDP1): qHTS in cells in absence of CPT | Potency, µM (series often up to 46.2 µM), most hits filed as inhibitors | AID 686978, 2013 | DT40 Tdp1-/- hTDP1 cells, no CPT, ATP luminescence, 48 h | hit rate 15% among 420,000; further: nearly all actives have a fitted effect of over 55% in size
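Chicken DT40 Tdp1-/- cells complemented with human TDP1, screened without camptothecin (DMSO vehicle only), 400 cells/well. Compounds pin-transferred, cells incubated at 37 °C for at least 48 hr. Growth read as ATP-dependent luminescence (CellTiter-Glo, 30 min at RT).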
ELG1 DNA repair = qHTS screen for small molecules that inhibit ELG1-dependent DNA repair in human embryonic kidney (HEK293T) cells expressing luciferase-tagged ELG1; Potency, µM (doses to about 46.1 µM), actives largely listed as inhibitors; HEK293T ELG1-luciferase reporter, luminescence, 16 h; DNA damage induced by 5-fluorouridine; AID 504467, 2011; hit rate 2.3% among 330,000; further: nearly all actives have a fitted effect of over 55% in size
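Luminescence from the luciferase reporter, measured 30 min after ONE-Glo reagent at room temperature, was the read-out. Beforehand, 2,000 cells per well were exposed for 16 hr at 37 °C to 5-fluorouridine together with compound or vehicle.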
Numbers stand for hits; n = inactive; u = inconclusive; x = no result given; ! = a repeat was not active; [ ] = dose if it differs, or a comment. Unless noted, the call rests on the fitted dose curve; in most records, active means well fitted curve in the direction sought with a large enough effect; inconclusive means small, poorly fitted or top-dose-only effect, or another doubt; inactive means no such curve, though single readings can be large; an effect the other way counts as inactive or inconclusive.

SMILES | TDP1 cell CPT | HT1080 IDH1KD tx | HT1080-NT tox | IL-1B inflam inh | TDP1 cell noCPT | ELG1 DNA repair
CC(NC(=O)CCCCCCN1C(=O)c2ccccc2C1=O)c1ccc2c(c1)CCCC2 (stereo not given) | 23µM | n | n | n | u | 23µM
CCOc1ccc(NC(=O)c2nc(S(=O)(=O)Cc3ccccc3)ncc2Cl)cc1 | 0.32µM | x | x | x | 0.4µM | x
CC[n+]1c(/C=C/c2ccc(OC)c(OC)c2)ccc2ccccc21 | u | n | n | n | u | u
COc1ccc(-n2c(SCC(=O)Nc3ccc(NC(C)=O)cc3)nc3ccccc3c2=O)cc1 | 13µM | n | u | n | n | u
O=C(Nc1ccccc1N1CCCCC1)c1cccc(Cl)c1 | u | n | n | n | u | n
O=C(Nc1ccc(N2CCN(C(=O)c3ccco3)CC2)c(Cl)c1)c1cc2ccccc2o1 | 4.1µM | 15µM | u | -105 | 8.2µM | 5.2µM
CCOC(=O)/C(C#N)=C1/C=CN(Cc2ccccc2)C=N1 | n | n | u | n | n | n
CCN1C(=O)[C@@H]2Cc3c([nH]c4ccccc34)C(c3cc(OC)c(OC)c(OC)c3)N2C1=S (stereo not given in full) | u | u | u | n | u | u
Cc1cc(NC(=O)C2CCN(C(=O)c3ccco3)CC2)ccc1Br | u | n | n | n | u | u
O=C(Nc1cccc(C(F)(F)F)c1)C1CCN(c2nnc(-n3cccc3)s2)CC1 | u | x | x | x | 20.6µM | x
CCOc1ccc(C(=O)Nc2cccc(NC(=O)c3ccco3)c2)cc1Cl | u | x | x | x | 16.4µM | x
Cc1c(C(=O)NNC(=O)c2ccccc2O)oc2ccc(Br)cc12 | 21µM | n | n | n | u | x
Cc1cc(C)cc(NC(=O)CCc2c(C)nn(-c3ccc(N4CCCC4)nn3)c2C)c1 | 20.6µM | x | x | x | 25.9µM | x
Cc1ccccc1NC(=O)Nc1nnc([C@@H]2C[C@H](O)[C@@H](CO)O2)s1 | n | n | n | n | n | x
NS(=O)(=O)c1ccc(NC(=O)COC(=O)C23CC4CC(CC(C4)C2)C3)cc1 | u | n | n | n | u | n
Nc1ccc(C#Cc2ccccc2)cc1 | n | n | n | n | n | u
O=C(Cn1sc2ccccc2c1=O)Nc1ccc(Cl)cc1 | 5.2µM | n | u | -105 | 2.6µM | x
COc1ccc(CCNC(=O)C2CCN(C(=O)c3ccccc3C)CC2)cc1 | u | n | n | n | 18µM | n
CC(/C=C/c1ccco1)=N\NC(=O)C(O)c1ccccc1 (stereo not given) | n | n | n | n | n | u
CCN(CC)S(=O)(=O)c1ccc(Cl)c(NC(=O)c2cc(Cl)ccc2Cl)c1 | u | n | n | n | u | n
Cc1ccc2oc(-c3ccc(NC(=O)CC(C)C)cc3)nc2c1 | n | n | n | n | n | u
CCOC(=O)C1=CCN(S(=O)(=O)c2ccccc2F)C1c1ccc(C)cc1 (stereo not given) | n | n | n | n | n | x
N/C(=N\c1nc2ccccc2o1)NC(=O)/C=C/c1ccccc1 | u | n | u | n | 18µM | n
Cn1cnc([N+](=O)[O-])c1S(=O)(=O)Oc1ccc(Cl)cc1 | 0.65µM | 16µM | 21µM | -97 | 2.1µM | x
COc1cccc(NC(=O)Cn2c(=O)ccc3cc(S(=O)(=O)N4CCC(C)CC4)ccc32)c1 | 18µM | x | x | x | 16µM | x
SMILES | TDP1 cell CPT | HT1080 IDH1KD tx | HT1080-NT tox | IL-1B inflam inh | TDP1 cell noCPT | ELG1 DNA repair
O=C(Nc1ccc2nc(SCC(=O)N3CCc4ccccc43)sc2c1)c1ccc(F)cc1 | 10.3µM | x | x | x | 8.2µM | x
CCCCCn1nc(C(=O)N2CCc3ccccc32)c2ccccc2c1=O | u | n | n | n | u | 11µM
CCCCn1nc(C(=O)N(CC(C)C)c2c(N)n(CCCC)c(=O)[nH]c2=O)c2ccccc2c1=O | n | n | n | n | n | n
COc1cc2cc(CN(CCc3ccccc3C)C(=S)NCCCN3CCOCC3)c(=O)[nH]c2cc1OC | u | n | n | x | u | u
O=C(NNc1nc(-c2ccc(F)cc2)cs1)c1ccccc1 | 2.59µM | u | u | n | 4.11µM | u
CCc1nc(Nc2ccncc2)c2oc3ccccc3c2n1 | 5.8µM | 23µM | u | -59 | 2.3µM | u
CCCOC(=O)CSc1nnc2ccc3ccccc3n12 | n | x | x | x | n | x
Cc1ccc(C(=O)N2CCN(CCNC(=O)C(=O)NC(C)C)CC2)cc1 | n | n | n | n | n | n
COCCN(Cc1cccs1)S(=O)(=O)c1cc(-c2cc(C)no2)ccc1C | u | x | x | x | 20.6µM | x
CCCn1c(SCC(=O)N(C)C2CCCCC2)n[nH]c1=O | n | n | n | n | n | x
COc1ccccc1Cc1c(-c2ccco2)nc2c(C)cc(Br)cn12 | 2.91µM | 3.66µM | 3.26µM | n | 5.8µM | x
CCOc1ccc(Nc2cc(C)nc3ccc(C)cc23)cc1 | 23µM | u | 29µM | -88 | u | x
CCOC(=O)Nc1oc2ccccc2c(=O)c1CN1CCOCC1 | n | n | n | n | u | 10µM
Cc1ccc(NC(=O)CN2C(=O)CCc3cc(S(=O)(=O)N4CCOCC4)ccc32)c(C)c1 | n | x | x | x | n | x
O=S(=O)(c1ccccc1)c1nnn2c1nc(NCc1ccc(F)cc1)c1sccc12 | n | x | x | x | n | x
O=C(COC(=O)C1CCC1)NCc1ccc(F)cc1 | n | n | n | n | n | n
